Compounds with a hit are over-represented: about 4.8% of the library has one in this group of screens.
SMARCA2 act: SMARCA2 function activation, primary screen; MG213 cells, MMTV-luciferase reporter, dexamethasone, overnight; activation, % at 9.1 µM; 370,000 compounds, 1% hits; in the data active = activation above about 7.8%
hcDAF-12 act: H. contortus DAF-12 activation, primary screen | HEK293 hcDAF-12 lit1-tk-luc reporter, luminescence; 0% DMSO, 100% Δ7-dafachronic acid | activation, % at 6.8 µM | 370,000 compounds, 1.4% hits;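 active = activation above the mean of all tested compounds plus 3 SD, cut at about 5.5% in these data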
hgDAF12 agonist: hgDAF-12 agonism, primary luciferase screen | HEK293 GAL4-hgDAF12 UAS-luciferase reporter, agonist luminescence; normalized to butyrate control | activation, % at 6.8 µM | 370,000 compounds, 1.8% hits | AID 687014;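 active = activation above a cutoff set at the mean of all screened compounds plus 3 SD, cut at about 10% in these data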
DAX1 inh-1: inhibits human nuclear receptor DAX1; inhibition, % at 6.75 µM; HEK293 Gal4-DAX1 luciferase reporter, luminescence; 340,000 compounds, 0.99% hits; AID 504766; P51843;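 active = inhibition above the mean over all tested compounds plus 3 SD, cut at about 4.2% in these data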;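 note: inhibition shows as a rise in luminescence from relieved DAX1 repression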
DAX1 inh-2: inhibitors of DAX1 repression of SF-1 activated StAR promoter | inhibition, % at 6.8 µM | HEK293T StAR-luciferase reporter, SF-1/DAX-1 repression relief | 370,000 compounds, 1.1% hits;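 active = inhibition above the mean over all tested compounds plus 3 SD, cut at about 3.6% in these data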;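 note: higher inhibition means more luminescence from relief of DAX-1 repression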
ssDAF-12 act: activates DAF-12 receptor from parasite S. stercoralis. activation, % at 6.8 µM. HEK293 ssDAF-12/GRIP1 lit1-tk-luc reporter, luminescence; % of 3 µM dafachronic acid response. 370,000 compounds, 1% hits;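 active = activation above the mean over all tested compounds plus 3 SD, cut at about 0.9% in these data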
hgDAF12 ag: confirmation of H. glycines DAF-12 agonists; shares compounds with hgDAF12 agonist; activation, % at 6.8 µM; 3,300 compounds, 80% hits; HEK293 GAL4-hgDAF12 luciferase reporter, agonist mode; percent of butyrate response;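 active = mean activation over triplicate wells above the hit cutoff derived from the earlier primary screen, cut at about 11% in these data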
LXRb DAF12 ctr: LXR-beta agonism as DAF-12 counter-screen; shares compounds with hgDAF12 agonist; HEK293 Gal4-LXR luciferase reporter, 24 h; activation, % at 6.8 µM; 3,300 tested, under 10 active; AID 743051;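 active = mean activation of the triplicate above a set limit carried over from the primary screen, none filed active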
Target sequence (P55055 whole entry, looked up, the tested form may be a part): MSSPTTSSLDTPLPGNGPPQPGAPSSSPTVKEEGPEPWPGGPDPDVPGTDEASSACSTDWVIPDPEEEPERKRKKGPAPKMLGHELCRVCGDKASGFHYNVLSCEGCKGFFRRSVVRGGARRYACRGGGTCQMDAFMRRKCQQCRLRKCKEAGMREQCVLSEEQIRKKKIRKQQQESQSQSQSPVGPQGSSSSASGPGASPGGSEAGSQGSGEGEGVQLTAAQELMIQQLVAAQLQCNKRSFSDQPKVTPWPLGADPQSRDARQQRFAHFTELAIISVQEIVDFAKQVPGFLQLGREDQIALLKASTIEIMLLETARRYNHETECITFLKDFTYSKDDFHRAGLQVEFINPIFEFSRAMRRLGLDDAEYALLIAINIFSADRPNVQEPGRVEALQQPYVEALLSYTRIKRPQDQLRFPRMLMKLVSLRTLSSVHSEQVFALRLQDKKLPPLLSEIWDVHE
Of the large screens only hits and unclear results are named; the others gave an inactive call (follow-up assays come after a bar, where shown).

O=C(Nc1ccc(Br)cn1)c1ccc(Br)s1	hcDAF-12 act 6.2, hgDAF12 agonist 20 | hgDAF12 ag 20 | LXRb DAF12 ctr inactive
CC(C)=CC(=O)Nc1ccc(Cl)cc1	hgDAF12 agonist 19, ssDAF-12 act 1.7 | hgDAF12 ag 12 | LXRb DAF12 ctr inactive
CC(=O)c1coc2c1cc(O)c1ccccc12	none
COc1cccc2cc(-c3ccccc3)oc12	none (no result: DAX1 inh-1)
CC(=O)Oc1ccc(C(=O)[C@H]2[C@H]3C(=O)N(c4ccc(C)cc4)C(=O)[C@H]3[C@@H]3C=CC=NN32)cc1	hcDAF-12 act 5.9, hgDAF12 agonist 16 | hgDAF12 ag inactive | LXRb DAF12 ctr inactive
COc1ccc(/C=C/C2=Nc3ccccc3NC(C)(C)C2)cc1OC	hgDAF12 agonist 16, ssDAF-12 act 1.0 | hgDAF12 ag inactive | LXRb DAF12 ctr inactive
CCOC(=O)c1c(C)nc(C)c(C(=O)OCC)c1-c1ccccc1	none (no result: SMARCA2 act, hcDAF-12 act, hgDAF12 agonist, DAX1 inh-2, ssDAF-12 act)
CC(C)(C)NC(=O)C(c1ccncc1)N(C(=O)Cn1nnc(-c2ccc(F)cc2)n1)c1ccccc1 (stereo not given)	none
CCOc1ccc(-c2nnc(-c3ccccc3)o2)cc1	hcDAF-12 act 6.0, hgDAF12 agonist 14 | hgDAF12 ag 12 | LXRb DAF12 ctr inactive
Cc1ccccc1NS(=O)(=O)c1ccc(C(=O)N2CCC2)cc1	none
CCCc1nc2ccc(C(=O)OC)cn2c1Cc1ccccc1C(F)(F)F	none (no result: DAX1 inh-1)
Cc1occc1-c1nnc(SCC(=O)NCCc2ccccc2)o1	none
Cc1ccc(S(=O)(=O)/N=C2/C=C(Sc3ncn[nH]3)C(=O)c3ccccc32)cc1	none (no result: SMARCA2 act, hcDAF-12 act, hgDAF12 agonist, DAX1 inh-2, ssDAF-12 act)
CC(C)C(=O)Nc1ccc(-c2nnc(-c3ccccc3)o2)cc1	hgDAF12 agonist 14 | hgDAF12 ag 17 | LXRb DAF12 ctr inactive
COc1ccc(-n2nc(C(=O)NCC(=O)N3CCN(c4ccccn4)CC3)c3ccccc3c2=O)cc1OC	none
O=C(NC(=S)Nc1ccc2c(c1)OCCO2)c1cccc(Br)c1	hgDAF12 agonist 14 | hgDAF12 ag 19 | LXRb DAF12 ctr inactive
C(=N\N=C\c1cccs1)/c1cccs1	hgDAF12 agonist 14, DAX1 inh-2 3.9 | hgDAF12 ag 15 | LXRb DAF12 ctr inactive
COc1cc(NC(=O)C/C(C)=N/NC(=O)Cc2ccccc2)c(OC)cc1Cl	none
O=[N+]([O-])c1cccc(-c2nnc(-c3ccccc3)o2)c1	hgDAF12 agonist 14 | hgDAF12 ag 16 | LXRb DAF12 ctr inactive
Cc1ccc(C(C[N+](=O)[O-])c2c(C)[nH]n(-c3ccccc3)c2=O)cc1 (stereo not given)	none
CCOc1ccc(-c2nnc(NC3=NCCCCC3)o2)cc1	hgDAF12 agonist 15 | hgDAF12 ag 13 | LXRb DAF12 ctr inactive
Cc1oncc1C(=O)Nc1cccc2ccccc12	none
O=C(Nc1cccc(Cl)c1)Nc1nnc([C@@H]2C[C@H](O)[C@@H](CO)O2)s1	hgDAF12 agonist 16 (no result: DAX1 inh-1) | hgDAF12 ag inactive | LXRb DAF12 ctr inactive
Clc1ccc(-n2cc(COCc3ccccc3)nn2)cc1	hgDAF12 agonist 21.1, DAX1 inh-2 3.8 | hgDAF12 ag 10.6 | LXRb DAF12 ctr inactive
Cc1nc2cc(NCc3ccc(Cl)cc3)ccc2n1C	hgDAF12 agonist 14, DAX1 inh-1 4.7, ssDAF-12 act 1.6 | hgDAF12 ag 14 | LXRb DAF12 ctr inactive
O=C(Nc1ccc2nn(-c3ccccc3)nc2c1)c1cccnc1	none
COC(=O)CNC(=O)Cn1nc(C)c([N+](=O)[O-])c1C	none
COc1cccc(CN2CCNC(=O)C2CC(=O)NCCCC2CCCC2)c1OC (stereo not given)	none
CC(C)n1c(-c2ccc(N(C)C)cc2)nc2ccccc21	hcDAF-12 act 5.8, hgDAF12 agonist 16.4 | hgDAF12 ag inactive | LXRb DAF12 ctr inactive
O=C(CSc1nc2ccccc2[nH]1)NN=Cc1c(F)cccc1Cl	none (no result: DAX1 inh-1)
CC(Cc1ccco1)NC(=O)c1ccc(C(F)(F)F)cc1 (stereo not given)	hgDAF12 agonist 13.8, ssDAF-12 act 1.0 | hgDAF12 ag 15.7 | LXRb DAF12 ctr inactive

Assay outcomes from PubChem.
